Screening data: PubChem, National Center for Advancing Translational Sciences (NCATS)
KB-3-1 tox: kills parental KB-3-1 adenocarcinoma cells; KB-3-1 viability, CellTiter-Glo ATP luminescence, 72 h; Potency, µM (titrated, usually from 46.1 µM), usual class: cytotoxic; actives 1.4% (n = 400,000); AID 1347075; also: nearly all actives have a fitted effect of over 60% in size
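Cells are dispensed, compounds pinned in, plates held at 37 °C for 72 h, then CellTiter-Glo is added and luminescence read after 10 minutes. Cell line: parental KB-3-1 in phenol-red-free DMEM, 10% FBS.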
MCF10A rerep: induces DNA re-replication in MCF 10a normal breast cells; Potency, µM (series often up to 46.1 µM), actives largely listed as activators; MCF 10A DNA re-replication, Hoechst nuclear intensity, 48 h; AID 624296; actives 2.9% (n = 350,000); also: nearly all actives have a fitted effect of over 50% in size
KB-V1 MDR tox: kills drug-selected multidrug resistant KB-V1 cells; actives 3.4% (n = 400,000); KB-V1 MDR cells viability, CellTiter-Glo, 72 h; Potency, µM (titrated, usually from 46.1 µM), usual class: cytotoxic; also: nearly all actives have a fitted effect of over 60% in size
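KB-V1, DMEM (no phenol red) + 10% FBS; cpd pin-transferred, titration series; 72 h, 37 degrees C; CellTiter-Glo, luminescence. Data normalized, curve-fit.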
TSG101-PTAP inh: blocks PTAP/TSG101 interaction to inhibit HIV-1 budding; Q99816; Fluorescence polarization, FITC-PTAP peptide / Tsg101 binding; Potency, µM (series often up to 115 µM), actives largely listed as inhibitors; 340,000 tested, under 10 active; AID 493005; active = well fitted inhibition curve with a large enough effect in the main read-out, with a control signal flat, not every such curve was filed as active; inconclusive = small, poorly fitted or top-dose-only effect, or effect the other way, or a change in a side signal; inactive = no such curve, though single readings can be large or run the other way
Target sequence (Q99816 whole entry, looked up): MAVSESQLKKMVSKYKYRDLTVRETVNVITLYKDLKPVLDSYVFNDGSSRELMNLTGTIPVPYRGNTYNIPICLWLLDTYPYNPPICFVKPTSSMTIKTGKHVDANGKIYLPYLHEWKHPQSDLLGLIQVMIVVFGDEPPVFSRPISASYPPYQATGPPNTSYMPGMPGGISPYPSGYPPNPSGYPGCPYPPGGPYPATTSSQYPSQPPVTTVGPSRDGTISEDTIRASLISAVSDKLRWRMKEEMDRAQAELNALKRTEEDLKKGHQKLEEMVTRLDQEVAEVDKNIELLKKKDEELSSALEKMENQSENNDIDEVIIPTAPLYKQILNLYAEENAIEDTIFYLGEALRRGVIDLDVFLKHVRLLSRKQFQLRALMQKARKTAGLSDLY
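Fluorescence anisotropy tracks displacement of a FITC-tagged PTAP peptide (50 nM) from the Tsg101 binding domain (10 uM), following a 20 min room-temperature incubation at pH 7.5.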
SW480 rereplic: induces DNA re-replication in SW480 colon adenocarcinoma cells; SW480 DNA re-replication, Hoechst DNA content imaging, 48 h; Potency, µM (titrated, usually from 46.1 µM), most hits filed as activators; actives 1.8% (n = 340,000); also: nearly all actives have a fitted effect of over 55% in size
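First, 250 cells per well were seeded. Next, compound or vehicle (23 nL) was pinned in, plates sat 48 hr at 37 C. Finally Hoechst was added for 40 min before fluorescence scanning.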
PINK1 modulator: modulators of PINK1 expression | PINK1 immunofluorescence, high-content cytometry, 24 h | Potency, µM (top dose mostly 76.6 µM), most hits filed as activators | actives 0.2% (n = 410,000) | AID 624263; active = well fitted activation curve with a large enough effect; inconclusive = small, poorly fitted or top-dose-only effect; cell line not stated here; also: nearly all actives have a fitted effect of over 65% in size
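Compound titrations (5 concentrations, 24 h) on a stable cell line; DMSO and CCCP controls. Endpoint: fixed-cell PINK1 immunofluorescence with mitochondrial, cell and nuclear markers, scanned by microplate cytometer.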
Large screens that a line does not name were inactive. An excerpt weighted towards active compounds, which were near 6.8% of everything screened. Unless noted, calls follow the shape of the dose curve; as a rule, active = well fitted curve in the direction sought with a large enough effect; inconclusive = small, poorly fitted or top-dose-only effect, or another doubt; inactive = no such curve, though single readings can be large; an effect the other way counts as inactive or inconclusive.

CC(=O)CSc1ccc(-c2nc3ccccc3[nH]2)cn1	KB-3-1 tox inconclusive, KB-V1 MDR tox 9.2µM
Cc1ccc(N(Cc2cccs2)C(=O)c2ccccc2)cc1	none (no result: MCF10A rerep, TSG101-PTAP inh, SW480 rereplic)
CN(C)CCNC(=O)c1cccc2nc3c(ccc4ccccc43)nc12	KB-3-1 tox 7.31µM, KB-V1 MDR tox 20.6µM, SW480 rereplic inconclusive
CCOC(=O)CSc1nc2cc3c(cc2cc1CC)OCCO3	KB-V1 MDR tox inconclusive
COc1ccc(NS(=O)(=O)c2cc(S(C)(=O)=O)ccc2C)cc1	none
O=Cc1cn(-c2ccccc2)nc1-c1cc2c(ccc3ccccc32)oc1=O	MCF10A rerep 2.91µM
CCOC(=O)CN(C(=O)CN1CCC(n2nnc3cc(C)ccc32)CC1)c1ccccc1	none
Cn1ccnc1C(O)c1ccccc1 (stereo not given)	none
CCOC(=O)c1cc2ccc(OC(=O)c3ccco3)cc2oc1=O	MCF10A rerep 3.26µM
COc1ccc(C(=O)CN2CCN(c3ccc(F)cc3)CC2)cc1	none
COc1ccccc1-c1nc2ccccc2nc1-c1ccccc1	MCF10A rerep inconclusive
Cc1ccc(S(=O)(=O)N2CCN(C(=O)c3cccs3)CC2)c(C)c1	KB-V1 MDR tox inconclusive, SW480 rereplic 4.1µM
C=C1CCC(O)C2(C)CCC3C(C)C(=O)OC3C12O (stereo not given)	none
Cc1cc(C)c2c(C)c(C(=O)Nc3c(C)n(C)n(-c4ccccc4)c3=O)oc2c1	KB-V1 MDR tox 8.2µM
CCOc1ccccc1NC(=O)C(OC(=O)c1ccc(O)cc1)c1ccccc1 (stereo not given)	KB-3-1 tox inconclusive, KB-V1 MDR tox 14.6µM, PINK1 modulator inconclusive
CC(=Nc1ccccc1)C1=C(O)C(Cc2ccccc2)NC1=O (stereo not given)	KB-3-1 tox 0.0065µM, MCF10A rerep inconclusive, SW480 rereplic 0.164µM
O=C(NCCN1CCOCC1)c1cc(-c2ccccc2)on1	none
Cc1cc2cc3c(cc2nc1SCC(=O)Nc1nc(C)c(C)s1)OCO3	KB-3-1 tox inconclusive, MCF10A rerep 4.1µM, PINK1 modulator inconclusive
Cc1nn(Cc2ccccc2)c(C)c1NC(=O)c1cc(-c2cccs2)on1	MCF10A rerep inconclusive, KB-V1 MDR tox 4.11µM (no result: TSG101-PTAP inh)
CC1=C/C(=C/N(C)C)C(=O)O1	none
Cc1cc(-c2ccccc2)n(-c2cc(N/N=C/c3ccccc3O)ncn2)n1	KB-3-1 tox inconclusive, MCF10A rerep 2.06µM, KB-V1 MDR tox 0.82µM, SW480 rereplic inconclusive
CCOc1ccc(NC(=O)N2CCN(S(=O)(=O)c3ccc4c(ccn4C)c3)CC2)cc1	none (no result: MCF10A rerep, TSG101-PTAP inh, SW480 rereplic)
Cc1c(NS(=O)(=O)c2ccc(N3CCCCC3)c([N+](=O)[O-])c2)c(=O)n(-c2ccccc2)n1C	KB-V1 MDR tox inconclusive
O=C(/C=C/c1cn(-c2ccccc2)nc1-c1cccc(Cl)c1)N1CCN(c2ccccn2)CC1	KB-3-1 tox inconclusive, KB-V1 MDR tox 23.1µM
CCn1c(CNC(=O)c2ccc(OC)cc2)nnc1SCC(=O)Nc1ccc(F)cc1	none (no result: MCF10A rerep, TSG101-PTAP inh, SW480 rereplic)
O=C(NC1CCCC1)C(c1ccncc1)N(CC1CCCO1)C(=O)Cn1nnc(-c2cccs2)n1 (stereo not given)	KB-3-1 tox inconclusive, KB-V1 MDR tox 23µM
Cc1nc(C(F)(F)F)c(C(=O)NC(=O)Nc2ccc(OC(F)(F)F)cc2)s1	KB-V1 MDR tox 16µM
COc1ccc2c(c1)CCC1C2=NN(/C(C)=C\C(C)=O)C1c1ccc(F)cc1 (stereo not given)	SW480 rereplic inconclusive
